In PubChem BioAssay (Tox21):
Several values for one entry are separate records, joined by “and”; a condition that tells them apart may be missing. Equal values may be shown once. Inconclusive results are not listed. Activity calls are given as the source filed them. Unless noted, the call rests on the fitted dose curve; in most records, active means well fitted curve in the direction sought with a large enough effect in the repeat runs; inconclusive means weak or mixed curves; inactive means no such curve, though single readings can be large; an effect the other way counts as inactive or inconclusive.

How the values were obtained:
[1] = qHTS assay to identify small molecule agonists of the sonic hedgehog signaling (Shh) pathway (AID 1259368; calls by dose curve; further: series mostly up to about 92 µM; nearly all actives have a fitted effect of over 15% in size)
Summary of the method: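 NIH/3T3-derived 3T3Gli1-Luc cells carrying a stably integrated Gli1 response element–firefly luciferase reporter were plated, left 4 hr at 37 C, then given compounds in DMSO for 24 hr. Luminescence was read 30 min after adding luciferase reagent.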

[2] = qHTS assay to identify small molecule antagonists of the sonic hedgehog signaling (Shh) pathway (AID 1259369; calls by dose curve; further: nearly all actives have a fitted effect of over 45% in size; further: potency means the concentration at half of the fitted maximal effect)
Summary of the method: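 NIH/3T3-derived 3T3Gli1-Luc cells with stably integrated Gli1-Luc reporter were preincubated 4hr at 37 C, then given compounds in DMSO plus Shh conditioned medium and incubated 24hr. Firefly luciferase luminescence read after 30min reagent at room temperature.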

[3] = target: Estrogen receptor beta (Homo sapiens) (UniProt Q92731); test: qHTS assay to identify small molecule agonists of the estrogen receptor beta (ER-beta) signaling pathway (AID 1259377; active means well fitted activation curve with a large enough effect in the signal ratio in the repeat runs, not every such curve was filed as active; the % refers to the signal ratio)
Estrogen receptor beta (Homo sapiens), sequence (Q92731 whole entry, looked up): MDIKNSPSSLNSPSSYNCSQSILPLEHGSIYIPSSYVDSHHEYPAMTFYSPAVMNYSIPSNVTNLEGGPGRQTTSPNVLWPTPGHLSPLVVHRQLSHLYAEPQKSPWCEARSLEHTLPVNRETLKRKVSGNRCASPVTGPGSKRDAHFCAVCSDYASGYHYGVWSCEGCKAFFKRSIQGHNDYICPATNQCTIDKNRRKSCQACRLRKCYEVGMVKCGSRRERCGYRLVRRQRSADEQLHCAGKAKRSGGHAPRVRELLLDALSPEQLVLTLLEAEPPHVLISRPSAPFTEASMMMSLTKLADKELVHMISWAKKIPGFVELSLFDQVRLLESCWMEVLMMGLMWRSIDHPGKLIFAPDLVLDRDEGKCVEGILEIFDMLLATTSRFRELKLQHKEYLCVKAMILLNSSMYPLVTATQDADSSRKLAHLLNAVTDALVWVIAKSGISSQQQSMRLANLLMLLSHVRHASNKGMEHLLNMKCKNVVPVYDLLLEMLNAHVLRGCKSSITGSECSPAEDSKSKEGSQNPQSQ
Summary of the method: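 Reporter cells (HEK293T, ER-beta-UAS-bla) receive compounds or DMSO after a 6 hr pre-incubation. They then incubate 16 hr at 37C/5% CO2, and fluorescence from LiveBLAzer B/G substrate is measured after 2 hours at room temperature.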

[4] = target: Estrogen receptor beta (Homo sapiens) (UniProt Q92731); test: qHTS assay to identify small molecule antagonists of the estrogen receptor beta (ER-beta) signaling pathway (AID 1259378; active means well fitted inhibition curve with a large enough effect in the signal ratio in the repeat runs, not every such curve was filed as active; the % refers to the signal ratio)
Summary of the method: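 Antagonist mode: compounds added to beta-lactamase reporter HEK293T ER-beta-UAS cells stimulated with E2 (1nM final), 16 hr at 37C. LiveBLAzer B/G FRET substrate, 2 hours room temperature, fluorescence read-out.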

[5] = qHTS assay to identify small molecule agonists of the androgen receptor (AR) signaling pathway in the presence of an antagonist - cell viability counter screen (AID 1259379); further: series mostly up to about 92 µM; nearly all actives have a fitted effect of over 25% in size
Summary of the method: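 MDA-kb2 human breast carcinoma cells (stable MMTV-luciferase, AR/GR responsive) were seeded 3,000 cells/well, pre-incubated 5 hr at 37C without CO2, then given 3.0uM nilutamide and compounds at 15 concentrations for 16 hr. Viability was read by CellTiter-Fluor fluorescence.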

[6] = qHTS assay to identify small molecule agonists of the estrogen receptor beta (ER-beta) signaling pathway - cell viability counter screen (AID 1259380); further: nearly all actives have a fitted effect of over 30% in size
Summary of the method: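 ER-beta-UAS-bla HEK293T cells in medium with 2% charcoal-stripped FBS were preincubated 6 hr at 37C, dosed with compound in DMSO for 16 hr, then after the bla read, CellTiter-Glo was added for 30 min at room temperature; luminescence recorded.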

[7] = qHTS assay to identify small molecule antagonists of the estrogen receptor beta (ER-beta) signaling pathway - cell viability counter screen (AID 1259382);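 further: HEK293T cells carrying ER-beta-UAS-bla reporter stimulated with estradiol; series mostly up to about 92 µM; nearly all actives have a fitted effect of over 55% in size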
Summary of the method: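 ER-beta-UAS-bla HEK293T cells (2,000/well, 2% charcoal-stripped FBS) were pre-incubated 6 hr at 37C, then given compound plus 1nM final 17-beta-estradiol for 16 hr. Viability was read in the same wells by CellTiter-Glo luminescence after 30 min at room temperature.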

[8] = qHTS assay to identify small molecule agonists or antagonists of the thyroid stimulating hormone receptor (TSHR) signaling pathway - wild type cell line counter screen (AID 1259384; calls by dose curve)
Summary of the method: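 Counter screen in untransfected Hek293: compounds (15-point titration, triplicate) plus phosphodiesterase inhibitor Ro20-1724 added after 18 h plating; 30 min RT. Intracellular cAMP via competitive d2/cryptate immunoassay, 1 h incubation.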

[9] = target: Thyrotropin receptor (Homo sapiens) (UniProt P16473); test: qHTS assay to identify small molecule antagonists of the thyroid stimulating hormone receptor (TSHR) signaling pathway (AID 1259385; calls by dose curve; further: nearly all actives have a fitted effect of over 20% in size; further: potency means the concentration at half of the fitted maximal effect)
Thyrotropin receptor (Homo sapiens), sequence (P16473 whole entry, looked up): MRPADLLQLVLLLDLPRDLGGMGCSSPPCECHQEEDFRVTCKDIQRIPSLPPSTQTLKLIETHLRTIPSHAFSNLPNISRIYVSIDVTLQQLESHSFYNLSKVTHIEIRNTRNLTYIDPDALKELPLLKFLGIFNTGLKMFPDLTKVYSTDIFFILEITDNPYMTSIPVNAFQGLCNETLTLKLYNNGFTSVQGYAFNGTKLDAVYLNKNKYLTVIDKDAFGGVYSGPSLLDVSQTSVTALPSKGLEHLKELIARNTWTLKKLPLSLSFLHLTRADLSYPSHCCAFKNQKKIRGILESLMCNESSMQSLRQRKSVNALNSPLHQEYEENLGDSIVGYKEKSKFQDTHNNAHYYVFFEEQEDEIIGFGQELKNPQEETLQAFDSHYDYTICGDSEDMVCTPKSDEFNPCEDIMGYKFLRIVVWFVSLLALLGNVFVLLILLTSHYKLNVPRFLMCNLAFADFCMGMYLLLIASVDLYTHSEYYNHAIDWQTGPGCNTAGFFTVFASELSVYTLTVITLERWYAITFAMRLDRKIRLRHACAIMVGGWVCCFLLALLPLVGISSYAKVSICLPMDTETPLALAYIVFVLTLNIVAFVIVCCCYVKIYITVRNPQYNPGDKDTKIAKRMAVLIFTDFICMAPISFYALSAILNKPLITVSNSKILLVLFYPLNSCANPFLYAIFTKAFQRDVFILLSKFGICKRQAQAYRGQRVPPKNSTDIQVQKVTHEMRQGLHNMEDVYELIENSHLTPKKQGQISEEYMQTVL
Summary of the method: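 Antagonist mode: compound-treated TSHR-expressing HEK293 cells were stimulated with 1.5 ng/mL TSH (final) in presence of Ro20-1724 for 30 min at RT. HTRF cAMP detection after 1 h; each compound tested at 15 concentrations, triplicate.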

[10] = qHTS assay to identify small molecule agonists of the estrogen receptor alpha (ER-alpha) signaling pathway in the presence of an antagonist - cell viability counter screen (AID 1259386);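 further: series mostly up to about 92 µM; cells exposed to compounds for 22 h at 37 °C before the viability read; nearly all actives have a fitted effect of over 30% in size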
Summary of the method: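 VM7Luc4E2 cells (endogenous full-length ER-alpha, 4×ERE-luciferase) were held 5 days in phenol red-free medium with 10% charcoal-stripped FBS, plated, then given 10.0nM ICI-182,780 and compounds at 15 concentrations for 22hr at 37C; viability read by CellTiter-Fluor fluorescence.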

[11] = target: Progesterone receptor (Homo sapiens) (UniProt P06401); test: qHTS assay to identify small molecule agonists of the progesterone receptor (PR) signaling pathway (AID 1346784; calls by dose curve; further: nearly all actives have a fitted effect of over 30% in size)
Progesterone receptor (Homo sapiens), sequence (P06401 whole entry, looked up): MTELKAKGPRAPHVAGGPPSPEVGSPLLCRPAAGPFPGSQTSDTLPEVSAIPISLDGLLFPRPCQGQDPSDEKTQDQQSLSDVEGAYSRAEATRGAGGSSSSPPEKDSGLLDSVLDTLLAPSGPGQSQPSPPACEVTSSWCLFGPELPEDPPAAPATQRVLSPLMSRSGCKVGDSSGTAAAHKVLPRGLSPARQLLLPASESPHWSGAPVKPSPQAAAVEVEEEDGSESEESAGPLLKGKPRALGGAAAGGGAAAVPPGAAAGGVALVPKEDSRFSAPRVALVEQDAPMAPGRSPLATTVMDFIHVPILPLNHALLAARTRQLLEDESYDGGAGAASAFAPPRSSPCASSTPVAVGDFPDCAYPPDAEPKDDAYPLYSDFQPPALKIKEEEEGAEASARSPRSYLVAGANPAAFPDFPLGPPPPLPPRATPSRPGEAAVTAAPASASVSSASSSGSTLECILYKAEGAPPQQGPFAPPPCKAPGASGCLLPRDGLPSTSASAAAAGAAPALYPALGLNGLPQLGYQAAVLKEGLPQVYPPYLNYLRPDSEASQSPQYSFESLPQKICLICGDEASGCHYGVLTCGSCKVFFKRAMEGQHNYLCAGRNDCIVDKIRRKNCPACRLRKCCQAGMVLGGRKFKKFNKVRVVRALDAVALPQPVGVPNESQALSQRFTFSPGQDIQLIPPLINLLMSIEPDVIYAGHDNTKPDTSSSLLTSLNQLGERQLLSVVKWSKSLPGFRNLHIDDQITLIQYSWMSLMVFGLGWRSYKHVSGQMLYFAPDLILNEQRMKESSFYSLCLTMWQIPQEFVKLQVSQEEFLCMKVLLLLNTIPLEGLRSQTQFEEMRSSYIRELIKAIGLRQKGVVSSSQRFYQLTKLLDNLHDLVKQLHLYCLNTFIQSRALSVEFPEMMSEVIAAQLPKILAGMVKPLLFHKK
Summary of the method: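 Reporter assay, GripTite PR-UAS-bla HEK 293T cells: 16 hr exposure to DMSO-dissolved compounds at 37C, 5% CO2, in steroid-depleted (2% charcoal-stripped FBS) medium; beta-lactamase measured by FRET fluorescence.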

[12] = target: Progesterone receptor (Homo sapiens) (UniProt P06401); test: qHTS assay to identify small molecule antagonists of the progesterone receptor (PR) signaling pathway (AID 1346795; active means well fitted inhibition curve with a large enough effect in the signal ratio in the repeat runs, not every such curve was filed as active; the % refers to the signal ratio)
Summary of the method: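 Stimulus R5020 at 1 nM final; cells HEK293T PR-UAS-bla; medium with 2% charcoal-stripped FBS; compound exposure 16 hr at 37C, 5% CO2; detection by FRET beta-lactamase substrate, 2 hr, room temperature.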

[13] = qHTS assay to identify small molecule antagonists of the progesterone receptor (PR) signaling pathway - cell viability counter screen (AID 1346798); further: series mostly up to about 92 µM; nearly all actives have a fitted effect of over 50% in size
Summary of the method: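 In the same plates used for the beta-lactamase readout, cell viability of compound- and R5020-treated PR-UAS-bla HEK293T cells (16 hr, 37C) was assessed by CellTiter-Glo luminescence.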

[14] = qHTS assay to identify small molecule agonists of the progesterone receptor (PR) signaling pathway - cell viability counter screen (AID 1346799; calls by dose curve; further: nearly all actives have a fitted effect of over 45% in size)
Summary of the method: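 Multiplexed viability read: CellTiter-Glo luminescence, 30 min RT, following LiveBLAzer FRET measurement on PR-UAS-bla HEK293T cells exposed to compounds 16 hr.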

[15] = qHTS assay to identify small molecule antagonists of the TGF-beta/Smad signaling pathway - cell viability counter screen (AID 1346824); further: nearly all actives have a fitted effect of over 50% in size
Summary of the method: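 Cytotoxicity counter-screen run in the same wells as the beta-lactamase Smad reporter read: CellTiter-Glo luminescence after 30 min at room temperature. HEK 293T SBE-bla cells had 5 hr compound exposure at 37 C with TGF-beta1 (0.25 ng/mL stock).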

[16] = qHTS assay to identify small molecule agonists of the TGF-beta/Smad signaling pathway (AID 1346859; active means well fitted activation curve with a large enough effect in the signal ratio in the repeat runs, not every such curve was filed as active; the % refers to the signal ratio; further: series mostly up to about 77 µM)
Summary of the method: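 Screening used HEK 293T SBE-bla cells at 4,000/well. Test agents: 5 hr, 37 C. Detection: FRET substrate, 2 hr RT, then excitation 405 nm with emissions at 460 and 530 nm.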

[17] = target: Estrogen receptor (Homo sapiens) (UniProt P03372); test: qHTS assay to identify small molecule agonists of the estrogen receptor alpha (ER-alpha) signaling pathway in the presence of an antagonist (AID 1259383; calls by dose curve; further: top concentration of the series differs between compounds; nearly all actives have a fitted effect of over 15% in size)
Estrogen receptor (Homo sapiens), sequence (P03372 whole entry, looked up): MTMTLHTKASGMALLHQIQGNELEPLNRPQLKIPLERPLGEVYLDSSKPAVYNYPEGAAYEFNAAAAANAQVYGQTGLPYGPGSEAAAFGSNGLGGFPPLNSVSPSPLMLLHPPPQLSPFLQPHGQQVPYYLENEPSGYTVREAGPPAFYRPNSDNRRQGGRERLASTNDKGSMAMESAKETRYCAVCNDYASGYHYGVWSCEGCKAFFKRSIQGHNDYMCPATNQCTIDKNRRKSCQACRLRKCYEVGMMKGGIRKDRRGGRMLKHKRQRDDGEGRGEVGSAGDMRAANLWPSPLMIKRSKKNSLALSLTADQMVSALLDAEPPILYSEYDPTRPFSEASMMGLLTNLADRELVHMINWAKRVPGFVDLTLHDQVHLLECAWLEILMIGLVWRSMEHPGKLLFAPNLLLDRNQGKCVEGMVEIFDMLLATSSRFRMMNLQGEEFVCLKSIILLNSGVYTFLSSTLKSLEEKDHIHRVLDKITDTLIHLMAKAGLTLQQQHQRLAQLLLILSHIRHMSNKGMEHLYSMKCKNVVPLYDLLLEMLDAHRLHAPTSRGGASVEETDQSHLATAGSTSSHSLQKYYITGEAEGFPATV
Summary of the method: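 VM7Luc4E2 cells (endogenous full-length ER-alpha, 4×ERE-luciferase) were precultured 5 days in phenol red-free medium with 10% charcoal-stripped FBS, given 10.0nM ICI-182,780 (final), then treated with compounds at 15 concentrations for 22hr at 37C; luminescence read with ONE-Glo.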

[18] = qHTS assay to identify small molecule agonists of the TGF-beta/Smad signaling pathway - cell viability counter screen (AID 1346829); further: top concentration of the series differs between compounds; nearly all actives have a fitted effect of over 45% in size
Summary of the method: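 In parallel with the Smad reporter read, viability of HEK 293T cells stably carrying SBE-bla is quantified by ATP luminescence following 5 hr compound treatment.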

[19] = target: Thyrotropin-releasing hormone receptor (Homo sapiens) (UniProt P34981); test: qHTS assay to identify small molecule antagonists of the thyrotropin-releasing hormone receptor (TRHR) signaling pathway (AID 1346877; active means well fitted inhibition curve with a large enough effect in the repeat runs, not every such curve was filed as active; further: series mostly up to about 51 µM)
Thyrotropin-releasing hormone receptor (Homo sapiens), sequence (P34981 whole entry, looked up): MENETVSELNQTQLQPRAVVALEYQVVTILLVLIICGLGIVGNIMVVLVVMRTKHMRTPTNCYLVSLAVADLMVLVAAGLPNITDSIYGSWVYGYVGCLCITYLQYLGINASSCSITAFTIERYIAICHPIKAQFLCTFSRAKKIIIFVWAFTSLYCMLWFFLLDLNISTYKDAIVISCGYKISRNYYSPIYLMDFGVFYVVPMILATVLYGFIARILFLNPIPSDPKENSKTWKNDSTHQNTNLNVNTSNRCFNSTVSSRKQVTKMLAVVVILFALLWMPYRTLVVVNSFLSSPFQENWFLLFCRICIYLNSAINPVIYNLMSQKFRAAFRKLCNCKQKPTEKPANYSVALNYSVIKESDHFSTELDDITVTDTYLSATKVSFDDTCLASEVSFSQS
Summary of the method: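 TRHR-expressing HEK293 cells were seeded, cultured 18 h at 37 °C, then loaded with calcium dye for 2 h. Compounds were pre-incubated 5 min at room temperature before 1 nM TRH (final) was added, and kinetic fluorescence was recorded for 3 min.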

[20] = target: Androgen receptor (Homo sapiens) (UniProt P10275); test: qHTS assay to identify small molecule agonists of the androgen receptor (AR) signaling pathway in the presence of an antagonist (AID 1259381; calls by dose curve; further: nearly all actives have a fitted effect of over 15% in size)
Androgen receptor (Homo sapiens), sequence (P10275 whole entry, looked up): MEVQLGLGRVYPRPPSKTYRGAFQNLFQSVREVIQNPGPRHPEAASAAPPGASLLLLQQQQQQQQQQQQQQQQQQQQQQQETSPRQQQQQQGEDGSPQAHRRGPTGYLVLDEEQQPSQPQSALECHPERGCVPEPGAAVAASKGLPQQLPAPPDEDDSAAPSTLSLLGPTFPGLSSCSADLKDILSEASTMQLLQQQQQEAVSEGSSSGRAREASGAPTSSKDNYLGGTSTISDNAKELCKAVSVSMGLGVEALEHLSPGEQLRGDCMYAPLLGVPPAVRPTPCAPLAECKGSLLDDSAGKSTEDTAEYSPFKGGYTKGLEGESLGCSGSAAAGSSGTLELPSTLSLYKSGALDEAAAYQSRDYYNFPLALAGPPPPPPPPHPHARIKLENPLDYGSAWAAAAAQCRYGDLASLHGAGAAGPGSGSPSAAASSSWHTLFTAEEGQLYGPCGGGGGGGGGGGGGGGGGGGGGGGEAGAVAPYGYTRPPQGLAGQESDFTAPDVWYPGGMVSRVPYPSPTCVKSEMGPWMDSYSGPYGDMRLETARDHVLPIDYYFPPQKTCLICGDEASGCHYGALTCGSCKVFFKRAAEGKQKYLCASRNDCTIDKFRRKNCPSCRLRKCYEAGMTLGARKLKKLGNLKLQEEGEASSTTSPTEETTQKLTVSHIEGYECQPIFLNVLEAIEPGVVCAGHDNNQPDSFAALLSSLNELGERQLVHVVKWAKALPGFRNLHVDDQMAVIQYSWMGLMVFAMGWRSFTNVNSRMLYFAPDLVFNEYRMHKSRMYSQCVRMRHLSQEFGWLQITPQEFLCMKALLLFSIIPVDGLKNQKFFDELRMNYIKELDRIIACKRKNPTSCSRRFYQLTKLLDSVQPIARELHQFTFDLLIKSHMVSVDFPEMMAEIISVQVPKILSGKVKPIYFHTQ
Summary of the method: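 MDA-kb2 human breast carcinoma cells carrying an MMTV-luciferase reporter (AR- and GR-responsive) were treated with compounds at 15 concentrations plus 3.0uM final nilutamide for 16hr at 37C without CO2; luminescence was read after ONE-Glo addition.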
On the % scale 0 is the no-effect control and ±100 the full control effect.

CC/C=C\CC/C=C/C(OCC)OCC
inactive: outcome [1] | outcome [3] | outcome [4] | Potency [5] | Potency [6] | Potency [7] | outcome [8] | Potency [9] | Potency [10] | Potency [11] | Potency [12] | Potency [13] | Potency [14] | Potency [15] | outcome [16]
active: Potency [2] 27.3 µM

CN1C(=O)N(C)C(O)C1O (configuration not stated)
inactive: outcome [1] | Potency [2] | outcome [3] | outcome [4] | Potency [6] | Potency [7] | Potency [17] | outcome [8] | Potency [9] | Potency [10] | Potency [11] | Potency [13] | Potency [14] | Potency [15] | outcome [18] | outcome [16] | outcome [19]

FC(F)OC(Cl)C(F)(F)F (configuration not stated)
inactive: outcome [1] | Potency [2] | outcome [3] | outcome [4] | Potency [5] | Potency [6] | Potency [7] | Potency [11] | Potency [13] | Potency [14] | Potency [15] | outcome [16] | outcome [19]

COC(=O)c1cc(C(=O)OC)cc(S(=O)(=O)O)c1
inactive: outcome [1] | Potency [2] | outcome [3] | outcome [4] | Potency [5] | Potency [6] | Potency [7] | outcome [8] | Potency [9] | Potency [10] | Potency [11] | Potency [14] | Potency [15] | outcome [18] | outcome [16] | outcome [19]

CC(C)OC(=O)c1ccccc1
inactive: outcome [1] | Potency [2] | outcome [3] | Potency [5] | Potency [6] | Potency [7] | Potency [17] | outcome [8] | Potency [9] | Potency [10] | Potency [11] | Potency [12] | Potency [13] | Potency [14] | Potency [15] | outcome [18] | outcome [16]

O=C(O)CN(CCOCCOCCN(CC(=O)O)CC(=O)O)CC(=O)O
inactive: activity change [1] -0.0947% [at 0.349 µM] | activity change, negative = inhibition [2] 23.6% [at 0.349 µM] | activation [3] -3.04% [at 0.348 µM] | activity, negative = inhibition [4] -7.82% [at 0.349 µM] | activity change, negative = cytotoxicity [5] 4.76% [at 0.35 µM] | activity change, negative = cytotoxicity [6] 9.83% [at 0.349 µM] | activity change, negative = cytotoxicity [7] 2.26% [at 0.349 µM] | cAMP activity change [8] 3.85% [at 0.349 µM] | activity change, negative = inhibition [9] 0.526% [at 0.349 µM] | activity change, negative = cytotoxicity [10] 2.94% [at 0.349 µM] | activation [11] -1.13% [at 0.349 µM] | activity change, negative = inhibition [12] 0.191% [at 0.348 µM] | activity change, negative = cytotoxicity [13] 5.83% [at 0.348 µM] | activity change, negative = cytotoxicity [14] 5.81% [at 0.349 µM] | viability change, negative = cytotoxic [15] 3.24% [at 0.29 µM] | activity change, negative = cytotoxicity [18] 0.742% [at 0.29 µM] | activation [16] 3.14% [at 0.29 µM]

CC(=O)CC(C)(C)C1CCCCC1
inactive: outcome [1] | Potency [2] | outcome [3] | outcome [4] | Potency [5] | Potency [6] | Potency [7] | Potency [17] | Potency [10] | Potency [13] | Potency [15] | outcome [18] | outcome [16] | outcome [19]

CCCCOCCOCCOCc1cc2c(cc1CCC)OCO2
inactive: outcome [1] | outcome [3] | outcome [4] | Potency [6] | Potency [20] | Potency [7] | outcome [8] | Potency [10] | Potency [11] | Potency [13] | Potency [14] | Potency [15] | outcome [18] | outcome [16] | outcome [19]
active: Potency [2] 1.39 µM and 2.66 µM | Potency [9] 23.7 µM
